Where “and” joins values, the source holds several entries; their conditions need not be identical. Equal entries are not always repeated. Results filed as inconclusive are left out. A structure can be active in one record and inactive in another. Calls of active or inactive are those of the source. Rule for the calls, unless noted: active = hit-call score of the fitted dose curve at least 0.9, where 1 is the maximum; inactive = score below 0.9.
How the values were obtained:
[1] = ATG_TAL_CIS: Attagene CIS-FACTORIAL HepG2 Assay for human TAL Basal Promoter (AID 2282966); settings: HepG2 Attagene cis-factorial TAL promoter reporter; actives raise or lower the signal;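 note: background control endpoint measuring basal TAL promoter reporter mRNA not a specific factor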
Outline: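 Background-control endpoint: basal TAL promoter reporter transcripts in transiently transfected HepG2, measured 24 h after dosing. Read-out by RT-PCR with fluorescent primer extension and capillary electrophoresis; gain or loss of signal fitted relative to DMSO.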

[2] = ATG_TGFb_CIS: Attagene CIS-FACTORIAL HepG2 Assay for human Transforming Growth Factor (TGF) (AID 2282967); settings: HepG2 Attagene CIS TGFb reporter, mRNA transcription; actives raise or lower the signal
Outline: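 Multiplexed cis-reporter HepG2 system, 24 h treatment; mRNA induction read by fluorescence after RT-PCR and CE; DMSO negative control, bidirectional curve fitting.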

[3] = ATG_VDRE_CIS: Attagene CIS-FACTORIAL HepG2 Assay for human Vitamin D Receptor Element (VDRE) (AID 2282968); settings: HepG2 VDRE cis-reporter transcription, actives raise or lower the signal
Outline: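 Steps: transfect HepG2 with multiple reporter transcription units; dose chemicals 24 h; isolate RNA; RT-PCR; label with 6-FAM primer extension; HpaI digest; capillary electrophoresis. Curves fitted both directions against DMSO.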

[4] = target: Nuclear receptor subfamily 1 group I member 3 (Homo sapiens) (UniProt Q14994); test: ATG_CAR_TRANS: Attagene TRANS-FACTORIAL HepG2 Assay for human Constitutive Androstane Receptor (CAR) (AID 2282969; active = hit-call score of the fitted dose curve at least 0.9, where 1 is the maximum;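 note: activators raise reporter mRNA above DMSO so AC50 marks induction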); settings: HepG2 Attagene TRANS-FACTORIAL CAR reporter
Outline: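 Steps: transient transfection of HepG2 with multiple GAL4-UAS reporter units; 24 h compound incubation; RNA isolation, RT-PCR, 6-FAM primer extension, HpaI digest; capillary electrophoresis. Gain-of-signal relative to DMSO negative control.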

[5] = target: Estrogen receptor (Homo sapiens) (UniProt P03372); test: ATG_ERa_TRANS: Attagene TRANS-FACTORIAL HepG2 Assay for human Estrogen Receptor alpha (ERa) (AID 2282970; active = hit-call score of the fitted dose curve at least 0.9, where 1 is the maximum); settings: HepG2 Attagene TRANS ERa GAL4 reporter, mRNA
Outline: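 Reporter transcripts were measured 24 h after dosing by RT-PCR with fluorescent primer extension and capillary electrophoresis. The system is transiently transfected HepG2 expressing exogenous NR-Gal4 chimeras driving GAL4-UAS reporters; DMSO is the baseline.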

[6] = target: Steroid hormone receptor ERR1 (Homo sapiens) (UniProt P11474); test: ATG_ERRa_TRANS: Attagene TRANS-FACTORIAL HepG2 Assay for human Estrogen-Related Receptor alpha (ERRa) (AID 2282971; active = hit-call score of the fitted dose curve at least 0.9, where 1 is the maximum); settings: HepG2 Attagene TRANS reporter, ERRa transactivation
Outline: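 Reporter transcripts from ERRa-Gal4 chimera activity measured in transiently transfected human HepG2 cells 24 hours after dosing, using RT-PCR with 6-FAM primer extension, HpaI digestion and capillary electrophoresis; DMSO is baseline.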

[7] = target: X-box-binding protein 1 (Homo sapiens) (UniProt P17861); test: ATG_Xbp1_CIS: Attagene CIS-FACTORIAL HepG2 Assay for human X-box Binding Protein 1 (XBP1) (AID 2282972); settings: HepG2 XBP1 cis-element reporter, Attagene multiplex; actives raise or lower the signal
Outline: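 Changes in reporter transcript abundance, read by RT-PCR and capillary electrophoresis, reflect endogenous transcription factor activity. Transfected HepG2 cells received compound for 24 hours; DMSO defined baseline for bidirectional analysis.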

[8] = ATG_GAL4_TRANS: Attagene TRANS-FACTORIAL HepG2 Assay for GAL4 (Internal Marker) (AID 2282976; active = hit-call score of the fitted dose curve at least 0.9, where 1 is the maximum); settings: HepG2 Attagene TRANS GAL4 internal marker reporter
Outline: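 In transfected human HepG2 liver cells dosed 24 h, GAL4 reporter mRNA serves as a baseline marker. Detection by RT-PCR with fluorescent capillary electrophoresis, activity fitted upward relative to DMSO.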

[9] = target: Estrogen-related receptor gamma (Homo sapiens) (UniProt P62508); test: ATG_ERRg_TRANS: Attagene TRANS-FACTORIAL HepG2 Assay for human Estrogen-Related Receptor gamma (ERRg) (AID 2282977; active = hit-call score of the fitted dose curve at least 0.9, where 1 is the maximum;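 note: hits increase reporter signal over DMSO so potencies reflect activators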); settings: HepG2 Attagene TRANS reporter, ERRg transactivation
Outline: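 Exogenous NR-Gal4 chimera activity measured as reporter transcript induction after 24 h in transiently transfected HepG2 cells. RNA reverse-transcribed, PCR-amplified, 6-FAM-labelled and resolved by capillary electrophoresis; increase over DMSO baseline.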

[10] = ATG_M_19_TRANS: Attagene TRANS-FACTORIAL HepG2 Assay for M19 Transcription Factor (Internal Marker) (AID 2282974; active = hit-call score of the fitted dose curve at least 0.9, where 1 is the maximum); settings: HepG2 Attagene TRANS-FACTORIAL M19 internal marker reporter
Outline: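 Background-control readout: after 24 h chemical exposure of transfected HepG2 carrying GAL4-driven reporter units, RNA was reverse-transcribed, amplified, fluorescently labeled and sized by capillary electrophoresis; gain-of-signal fit against DMSO.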

Sequence of X-box-binding protein 1 (Homo sapiens) (P17861 whole entry, looked up): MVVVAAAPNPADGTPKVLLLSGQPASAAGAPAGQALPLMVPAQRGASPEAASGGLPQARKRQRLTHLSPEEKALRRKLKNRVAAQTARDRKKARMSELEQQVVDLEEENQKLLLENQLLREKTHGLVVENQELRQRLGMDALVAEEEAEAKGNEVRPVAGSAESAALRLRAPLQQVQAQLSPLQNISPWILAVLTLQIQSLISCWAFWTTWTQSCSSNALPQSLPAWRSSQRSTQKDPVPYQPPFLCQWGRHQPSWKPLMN
Sequence of Estrogen receptor (Homo sapiens) (P03372 whole entry, looked up, the tested form may be a part): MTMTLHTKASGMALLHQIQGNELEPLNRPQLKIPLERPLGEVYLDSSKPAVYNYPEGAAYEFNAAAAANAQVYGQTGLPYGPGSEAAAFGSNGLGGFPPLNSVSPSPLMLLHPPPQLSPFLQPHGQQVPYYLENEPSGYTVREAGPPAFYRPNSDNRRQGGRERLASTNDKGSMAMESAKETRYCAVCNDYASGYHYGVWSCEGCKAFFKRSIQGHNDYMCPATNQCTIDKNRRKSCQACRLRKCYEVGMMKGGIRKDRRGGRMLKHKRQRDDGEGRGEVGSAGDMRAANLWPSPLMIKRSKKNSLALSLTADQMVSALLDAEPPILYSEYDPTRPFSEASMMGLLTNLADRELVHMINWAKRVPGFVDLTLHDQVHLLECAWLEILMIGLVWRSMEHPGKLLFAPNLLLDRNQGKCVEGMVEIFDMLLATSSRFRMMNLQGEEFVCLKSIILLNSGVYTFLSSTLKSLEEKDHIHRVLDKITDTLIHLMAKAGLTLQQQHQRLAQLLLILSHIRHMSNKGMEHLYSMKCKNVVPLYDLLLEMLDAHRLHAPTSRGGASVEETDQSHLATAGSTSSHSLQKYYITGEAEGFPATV
Sequence of Nuclear receptor subfamily 1 group I member 3 (Homo sapiens) (Q14994 whole entry, looked up, the tested form may be a part): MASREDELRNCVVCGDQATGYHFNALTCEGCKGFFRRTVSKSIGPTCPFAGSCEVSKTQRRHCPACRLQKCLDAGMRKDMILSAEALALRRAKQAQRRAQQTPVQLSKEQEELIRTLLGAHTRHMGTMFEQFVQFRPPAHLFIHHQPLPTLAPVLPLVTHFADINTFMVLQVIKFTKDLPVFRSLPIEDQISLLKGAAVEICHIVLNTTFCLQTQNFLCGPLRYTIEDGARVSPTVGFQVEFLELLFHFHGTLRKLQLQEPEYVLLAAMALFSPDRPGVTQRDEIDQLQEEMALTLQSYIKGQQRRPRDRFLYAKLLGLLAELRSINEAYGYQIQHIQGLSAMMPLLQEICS
Sequence of Steroid hormone receptor ERR1 (Homo sapiens) (P11474 whole entry, looked up, the tested form may be a part): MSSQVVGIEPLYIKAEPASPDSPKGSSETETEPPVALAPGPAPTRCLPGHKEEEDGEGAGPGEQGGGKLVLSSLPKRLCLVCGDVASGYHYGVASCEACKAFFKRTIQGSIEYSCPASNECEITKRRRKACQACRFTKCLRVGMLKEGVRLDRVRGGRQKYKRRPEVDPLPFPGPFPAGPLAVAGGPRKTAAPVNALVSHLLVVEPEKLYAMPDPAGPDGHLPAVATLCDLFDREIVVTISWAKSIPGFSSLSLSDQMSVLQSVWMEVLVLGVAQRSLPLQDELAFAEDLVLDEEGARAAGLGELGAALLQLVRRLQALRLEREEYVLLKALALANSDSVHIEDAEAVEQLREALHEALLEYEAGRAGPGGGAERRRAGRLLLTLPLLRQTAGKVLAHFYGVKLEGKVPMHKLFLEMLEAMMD
Sequence of Estrogen-related receptor gamma (Homo sapiens) (P62508 whole entry, looked up, the tested form may be a part): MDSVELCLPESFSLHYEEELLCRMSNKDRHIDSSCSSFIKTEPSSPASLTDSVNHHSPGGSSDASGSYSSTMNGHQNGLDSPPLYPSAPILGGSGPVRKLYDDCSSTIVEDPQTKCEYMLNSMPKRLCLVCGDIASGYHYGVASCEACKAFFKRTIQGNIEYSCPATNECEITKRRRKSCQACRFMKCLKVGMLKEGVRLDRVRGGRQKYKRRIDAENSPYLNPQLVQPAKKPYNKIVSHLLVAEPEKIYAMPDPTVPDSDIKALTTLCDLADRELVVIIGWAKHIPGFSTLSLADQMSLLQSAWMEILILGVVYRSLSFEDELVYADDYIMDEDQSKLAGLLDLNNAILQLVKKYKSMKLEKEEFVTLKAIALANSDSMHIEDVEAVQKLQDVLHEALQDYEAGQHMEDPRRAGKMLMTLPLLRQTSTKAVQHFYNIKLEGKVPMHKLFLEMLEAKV

## O=C(Cl)C(F)(F)C(F)(F)C(F)(F)C(=O)Cl
[1]
  outcome: inactive
[2]
  outcome: inactive
[3]
  outcome: inactive
[4]
  outcome: inactive
[5]
  outcome: inactive
[6]
  outcome: inactive
[7]
  outcome: inactive
[8]
  outcome: inactive
[9]
  outcome: inactive

## FC(F)C(F)(F)COCC1CO1 (stereo unspecified)
[1]
  outcome: inactive
[2]
  outcome: inactive
[3]
  outcome: inactive
[4]
  outcome: inactive
[5]
  AC50: 82 µM (active) and 39.8 µM (active)
[6]
  outcome: inactive
[7]
  outcome: inactive
[10]
  outcome: inactive
[9]
  outcome: inactive

## O=C(O)CO
[1]
  outcome: inactive
[2]
  outcome: inactive
[3]
  outcome: inactive
[4]
  outcome: inactive
[5]
  outcome: inactive
[7]
  outcome: inactive
[8]
  outcome: inactive

## O=S(=O)(O)CCC(F)(F)C(F)(F)C(F)(F)C(F)(F)C(F)(F)C(F)(F)F
[1]
  outcome: inactive
[2]
  outcome: inactive
[3]
  outcome: inactive
[4]
  outcome: inactive
[5]
  outcome: inactive
[6]
  outcome: inactive
[7]
  outcome: inactive
[8]
  outcome: inactive
[9]
  outcome: inactive

## OCCC(F)(F)C(F)(F)C(F)(F)C(F)(F)F
[1]
  outcome: inactive
[2]
  outcome: inactive
[3]
  outcome: inactive
[4]
  outcome: inactive
[5]
  outcome: inactive
[6]
  outcome: inactive
[7]
  outcome: inactive
[10]
  outcome: inactive
[8]
  outcome: inactive
[9]
  outcome: inactive

## CC(C)c1nnc2ccc(-c3ocnc3-c3cc(F)ccc3F)cn12
[1]
  outcome: inactive
[2]
  outcome: inactive
[3]
  AC50: 37.7 µM (active)
[4]
  outcome: inactive
[5]
  outcome: inactive
[6]
  outcome: inactive
[7]
  outcome: inactive
[9]
  outcome: inactive

## OCCOCCOCCO
[1]
  outcome: inactive
[2]
  outcome: inactive
[3]
  outcome: inactive
[4]
  outcome: inactive
[5]
  outcome: inactive
[7]
  outcome: inactive
[10]
  outcome: inactive

## NCC(F)(F)C(F)(F)C(F)(F)C(F)(F)F
[1]
  outcome: inactive
[2]
  outcome: inactive
[3]
  outcome: inactive
[4]
  outcome: inactive
[5]
  outcome: inactive
[6]
  outcome: inactive
[7]
  outcome: inactive
[8]
  outcome: inactive

## FC(F)(F)C(F)(F)C(F)(F)C(F)(F)C(F)(F)C(F)(F)I
[1]
  outcome: inactive
[2]
  outcome: inactive
[3]
  outcome: inactive
[4]
  outcome: inactive
[5]
  AC50: 13.7 µM (active) and 17 µM (active)
[6]
  outcome: inactive
[7]
  outcome: inactive
[8]
  outcome: inactive
[9]
  outcome: inactive

## C[C@@H](Oc1ccc(CNC(=O)c2cccnc2Oc2ccc3c(c2)OCO3)c(F)c1)C(=O)O
[1]
  outcome: inactive
[2]
  outcome: inactive
[3]
  outcome: inactive
[4]
  outcome: inactive
[5]
  outcome: inactive
[6]
  outcome: inactive
[7]
  outcome: inactive
[8]
  outcome: inactive
[9]
  outcome: inactive

## CCn1nc(C)c2c1C(=O)NCC(c1ccc(O)cc1)=N2
[1]
  outcome: inactive
[2]
  outcome: inactive
[3]
  outcome: inactive
[4]
  outcome: inactive
[5]
  outcome: inactive
[7]
  outcome: inactive
[8]
  outcome: inactive

## Cc1cccc(O)c1C
[1]
  outcome: inactive
[2]
  outcome: inactive
[3]
  outcome: inactive
[4]
  outcome: inactive
[5]
  AC50: 38.5 µM (active) and 46 µM (active)
[6]
  outcome: inactive
[7]
  outcome: inactive
[8]
  outcome: inactive
[9]
  outcome: inactive

## OCc1c[nH]c2ccccc12
[1]
  outcome: inactive
[2]
  outcome: inactive
[3]
  AC50: 5.32 µM (active) [middle of 5 runs]
[4]
  outcome: inactive
[5]
  AC50: 5.36 µM (active) [middle of 5 runs]
[6]
  outcome: inactive
[7]
  outcome: inactive
[8]
  outcome: inactive
[9]
  outcome: inactive

## CNC(C)=O
[1]
  outcome: inactive
[2]
  outcome: inactive
[3]
  outcome: inactive
[4]
  outcome: inactive
[5]
  outcome: inactive
[7]
  outcome: inactive

## c1ccc2c(c1)-c1cccc3c1c-2cc1ccccc13
[1]
  outcome: inactive
[2]
  outcome: inactive
[3]
  outcome: inactive
[4]
  outcome: inactive
[5]
  outcome: inactive
[7]
  outcome: inactive
[8]
  outcome: inactive

## S=P(N1CC1)(N1CC1)N1CC1
[1]
  outcome: inactive
[2]
  outcome: inactive
[3]
  AC50: 17 µM (active) and 27.4 µM (active)
  outcome: inactive
[4]
  outcome: inactive
[5]
  outcome: inactive
[6]
  outcome: inactive
[7]
  outcome: inactive
[8]
  outcome: inactive
[9]
  outcome: inactive

## CCN(CC)C(=S)SSC(=S)N(CC)CC
[1]
  outcome: inactive
[2]
  outcome: inactive
[3]
  AC50: 117 µM (active)
[4]
  outcome: inactive
[5]
  outcome: inactive
[7]
  AC50: 139 µM (active)

## O=S(=O)(O)c1ccc(N=Nc2c(O)ccc3cc(S(=O)(=O)O)ccc23)cc1
[1]
  outcome: inactive
[2]
  outcome: inactive
[3]
  outcome: inactive
[4]
  outcome: inactive
[5]
  outcome: inactive
[6]
  outcome: inactive
[7]
  outcome: inactive
[9]
  outcome: inactive

## OC(O)(C(F)C(O)(O)C(F)(F)F)C(F)(F)F
[1]
  AC50: 51.9 µM (active) and 25.8 µM (active)
[2]
  outcome: inactive
[3]
  outcome: inactive
[4]
  outcome: inactive
[5]
  AC50: 194 µM (active)
  outcome: inactive
[6]
  outcome: inactive
[7]
  AC50: 61.9 µM (active) and 33 µM (active)
[8]
  outcome: inactive
[9]
  outcome: inactive

## COc1cc(C(C)C)c2c(c1)S(=O)(=O)N(COc1cc(=O)n3cccc(OCCN4CCCCC4)c3n1)C2=O
[1]
  outcome: inactive
[2]
  outcome: inactive
[3]
  AC50: 5.67 µM (active)
[4]
  AC50: 2.75 µM (active)
[5]
  AC50: 2.75 µM (active)
[7]
  AC50: 6.56 µM (active)
[10]
  outcome: inactive

## OC(CCl)CCl
[1]
  outcome: inactive
[2]
  outcome: inactive
[3]
  outcome: inactive
[4]
  outcome: inactive
[5]
  outcome: inactive
[7]
  outcome: inactive
[8]
  outcome: inactive

## FC(F)=C(F)C(F)(F)C(F)(F)C(F)(F)C(F)(F)C(F)(F)C(F)(F)F
[1]
  outcome: inactive
[2]
  outcome: inactive
[3]
  outcome: inactive
[4]
  outcome: inactive
[5]
  AC50: 12.9 µM (active)
  outcome: inactive
[6]
  outcome: inactive
[7]
  outcome: inactive
[8]
  outcome: inactive
[9]
  outcome: inactive

From PubChem BioAssay (EPA / NIEHS)
